# Laboratory results: the supplement of paper PMC11628255, “Interference of metal ions on the bioluminescent signal of firefly, Renilla, and NanoLuc luciferases in high-throughput screening assays” (Frontiers in Chemistry, 2024)
# ± gives the standard deviation of the averaged measurements.
# System: NanoLuc luciferase (NLuc)
# Assay: residual bioluminescent signal relative to negative control without GSH; higher = less interference (more residual luciferase signal)
# Details: screening conditions buffer
# Protocol: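 Selected metal salts at 3-4 concentrations tested on purified FLuc, NLuc or RLuc in screening buffer with 0, 0.2 or 2 mM glutathione added; 10 min enzyme pre-incubation at RT, luminescence 10 min after substrate. Signal normalised to negative control without GSH (% N_VALUE); triplicate wells.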
# [1] = metal salt concentration 1 mM, glutathione 0 mM
# [2] = metal salt concentration 1 mM, glutathione 0.2 mM
# [3] = metal salt concentration 1 mM, glutathione 2 mM
# [4] = metal salt concentration 0.001 mM, glutathione 0 mM
# [5] = metal salt concentration 0.001 mM, glutathione 0.2 mM
# [6] = metal salt concentration 0.001 mM, glutathione 2 mM
structure (smiles),measurement,setting,value
O=[N+]([O-])[O-].O=[N+]([O-])[O-].[Cu+2] [copper(II) nitrate],residual bioluminescent signal,"metal salt concentration 0.0005 mM, glutathione 0 mM",104 ± 4.1%
same,residual bioluminescent signal,"metal salt concentration 0.0005 mM, glutathione 0.2 mM",106 ± 5.4%
same,residual bioluminescent signal,"metal salt concentration 0.0005 mM, glutathione 2 mM",89.3 ± 3.6%
same,residual bioluminescent signal,"metal salt concentration 0.017 mM, glutathione 0 mM",101 ± 7.7%
same,residual bioluminescent signal,"metal salt concentration 0.017 mM, glutathione 0.2 mM",104 ± 6.7%
same,residual bioluminescent signal,"metal salt concentration 0.017 mM, glutathione 2 mM",92.9 ± 4.8%
same,residual bioluminescent signal,"metal salt concentration 0.02 mM, glutathione 0 mM",86.4 ± 3.7%
same,residual bioluminescent signal,"metal salt concentration 0.02 mM, glutathione 0.2 mM",98 ± 2.7%
same,residual bioluminescent signal,"metal salt concentration 0.02 mM, glutathione 2 mM",84.1 ± 2.6%
same,residual bioluminescent signal,[1],0.661 ± 0.17%
same,residual bioluminescent signal,[2],1.03 ± 0.57%
same,residual bioluminescent signal,[3],68.9 ± 7.9%
O=[N+]([O-])[O-].[Ag+] [silver nitrate],residual bioluminescent signal,[4],98.9 ± 6.8%
same,residual bioluminescent signal,[5],102 ± 1.4%
same,residual bioluminescent signal,[6],90.9 ± 4.7%
same,residual bioluminescent signal,"metal salt concentration 0.0114 mM, glutathione 0 mM",15.6 ± 8%
same,residual bioluminescent signal,"metal salt concentration 0.0114 mM, glutathione 0.2 mM",106 ± 1.6%
same,residual bioluminescent signal,"metal salt concentration 0.0114 mM, glutathione 2 mM",85.33 ± 0.82%
same,residual bioluminescent signal,"metal salt concentration 0.05 mM, glutathione 0 mM",2.78 ± 0.95%
same,residual bioluminescent signal,"metal salt concentration 0.05 mM, glutathione 0.2 mM",107 ± 4.8%
same,residual bioluminescent signal,"metal salt concentration 0.05 mM, glutathione 2 mM",85.7 ± 1%
same,residual bioluminescent signal,[1],3.17 ± 0.68%
same,residual bioluminescent signal,[2],15.2 ± 5.5%
same,residual bioluminescent signal,[3],82.48 ± 0.71%
O=[N+]([O-])[O-].O=[N+]([O-])[O-].[Zn+2] [zinc nitrate],residual bioluminescent signal,[4],98.9 ± 6.3%
same,residual bioluminescent signal,[5],103 ± 6.2%
same,residual bioluminescent signal,[6],89.6 ± 2.3%
same,residual bioluminescent signal,"metal salt concentration 0.174 mM, glutathione 0 mM",50.9 ± 6%
same,residual bioluminescent signal,"metal salt concentration 0.174 mM, glutathione 0.2 mM",72.7 ± 2.8%
same,residual bioluminescent signal,"metal salt concentration 0.174 mM, glutathione 2 mM",77.5 ± 7.3%
same,residual bioluminescent signal,[1],34.2 ± 8.5%
same,residual bioluminescent signal,[2],42.1 ± 1.7%
same,residual bioluminescent signal,[3],63.9 ± 1.7%
same,residual bioluminescent signal,"metal salt concentration 5 mM, glutathione 0 mM",5.95 ± 1.4%
same,residual bioluminescent signal,"metal salt concentration 5 mM, glutathione 0.2 mM",7.9 ± 2.7%
same,residual bioluminescent signal,"metal salt concentration 5 mM, glutathione 2 mM",12.4 ± 2.1%
